Assay outcomes deposited in PubChem BioAssay by National Center for Advancing Translational Sciences (NCATS).
Pf growth 48h – P. falciparum growth inhibition at 48 hours (one generation); P. falciparum luciferase growth in erythrocytes, 48 h; Potency, µM (highest dose often 28.7 µM), for inactives: top-dose activity change, negative = inhibition, hits mostly inhibitors; 310,000 tested, 5.9% active; further: potency means the concentration at half of the fitted maximal effect; on the % scale 0 is the no-effect control and ±100 the full control effect
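Luciferase-expressing parasites in RBCs, 2% Hct / 0.1% parasitemia final; RPMI 1640 + 0.5% Albumax; 37 C, 5% CO2, one generation; luminescence read-out, lower signal = inhibition.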
HCV inhibitor – blocks hepatitis C virus; Huh7.5.1 HCVcc-Cre infection, luciferase reporter, 44 h; Potency, µM (doses to about 41.8 µM), for inactives: at the highest dose activity change, negative = inhibition, usual class: inhibitors; 340,000 tested, 3.4% active; AID 651820; further: potency means the concentration at half of the fitted maximal effect; on the % scale 0 is the no-effect control and ±100 the full control effect
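After 44 h co-culture of compound, cells and HCVcc-Cre (~0.5 moi), substrate is added for 15 min at room temperature and luciferase measured over 15 sec. Cells were seeded at 1,000/well and pre-cultured 4 h.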
HCMV antiviral – human cytomegalovirus inhibition; HFF cells, HCMV-luciferase reporter, 72 h; active compounds read low; activity change, negative = inhibition, % at 57.5 µM; 410,000 tested, 4.5% active; in the data active means activity change below about -60%; inconclusive means no clear call, values can overlap the other calls; inactive means above about -39%; further: on the % scale 0 is the no-effect control and ±100 the full control effect
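Inhibition of viral replication was scored as loss of reporter luminescence in HFFs infected with HCMV-luciferase (MOI 1 PFU/cell) for 72 h; compounds tested at 2 doses, normalized to buffer and Salinomycin controls.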
Pf growth 96h – P. falciparum growth inhibition at 96 hours; 320,000 tested, 6.9% active; Potency, µM (top dose mostly 28.7 µM), for inactives: at the highest dose activity change, negative = inhibition, usual class: inhibitors; P. falciparum luciferase reporter growth, 96 h; further: potency means the concentration at half of the fitted maximal effect; on the % scale 0 is the no-effect control and ±100 the full control effect
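Two parasite generations (96 h, 37 C, 5% CO2) of compound exposure in infected erythrocytes (0.05% parasitemia, 2% hematocrit). Luciferase-reporter P. falciparum; decreased luminescence indicates inhibited growth, aimed at apicoplast-acting delayed death.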
Shiga inhibitor – blocks Shiga toxin action in Vero cells | Vero cells, Shiga toxin protein synthesis inhibition reporter | inhibition, % at 38.7 µM | 290,000 tested, 9.2% active; in the data active means inhibition mostly above about 28%, no sharp cut-off; inactive means mostly below about 43%; further: 0% is about no effect
CHX counter – affects cycloheximide protein synthesis inhibition readout, counter-screen; max response, %; AID 2314; 300,000 tested, 12% active; cell reporter, cycloheximide protein synthesis inhibition counterscreen; in the data active means max response mostly above about 13%, no sharp cut-off; inactive means mostly below about 14%; further: read at 38.3 µM for the half of the compounds with a filed dose; 0% is about no effect
Active calls of the source: *. Only some compounds are listed: those with a hit (about 21% of all), similar ones and a draw of the others. Unless noted, the call rests on the fitted dose curve; in most records, active means well fitted inhibition curve with a large enough effect; inconclusive means small, poorly fitted or top-dose-only effect, or another doubt; inactive means no such curve, though single readings can be large or run the other way.

COc1cc2c(cc1NC(=O)C(C)Sc1nc3ccccc3n1C)oc1ccccc12 (centres undefined) was read as Pf growth 48h 11.7µM*, HCV inhibitor 2.5%, HCMV antiviral 17.5, Pf growth 96h 7.38µM*, Shiga inhibitor -45.4 and CHX counter 3.4.
Cc1nc(Nc2ccc(F)cc2)[nH]c(=O)c1CCC(C)C was read as Pf growth 48h 5.86µM*, HCV inhibitor 4.3%, HCMV antiviral -17.9, Shiga inhibitor -0.1 and CHX counter 5.8.
For COc1ccccc1CCNC(=O)C(=O)Nc1cc2c3c(c1)CC(=O)N3CCC2 the results were Pf growth 48h 1.17µM*, HCV inhibitor inconclusive, HCMV antiviral -23.4 and Pf growth 96h 1.04µM*.
For COc1ccc(CC(NC(C)=O)C(=O)NC2CCN(c3c4c(nc5ncnn35)CCC4)CC2)cc1 (centres undefined) the results were Pf growth 48h inconclusive, HCV inhibitor 18.5%, HCMV antiviral -14.4, Pf growth 96h 1.8%, Shiga inhibitor -6.1 and CHX counter 4.0.
For CCOc1ccc(/C=N/NC(=O)c2ccc(O)cc2)cc1CN1CC2CC(C1)c1cccc(=O)n1C2 (centres undefined) the results were Pf growth 48h inconclusive, HCV inhibitor -15.4%, HCMV antiviral inconclusive and Pf growth 96h inconclusive.
Screening CCOC(=O)CSc1nc(C)c2ccc(C)cc2n1 returned Pf growth 48h 27.4%, HCV inhibitor inconclusive, HCMV antiviral 14.6, Pf growth 96h inconclusive, Shiga inhibitor 43.8 and CHX counter 12.0*.
`Cc1cccc(CN2CCC(C(=O)Nc3cccc(-c4cccc(F)c4)c3)CC2)n1` gave Pf growth 48h 0.0%, HCV inhibitor 7.94µM*, HCMV antiviral -33.5, Pf growth 96h inconclusive, Shiga inhibitor 10.7 and CHX counter -6.1.
For Cc1cccc(CC(=O)OCn2nnc3ccccc3c2=O)c1 the results were Pf growth 48h -1.3%, HCV inhibitor 10.6%, HCMV antiviral 8.0, Pf growth 96h -3.3%, Shiga inhibitor -2.8 and CHX counter -1.5.
Screening Cc1csc(NC(=O)CSc2ccc(-c3ccccn3)nn2)n1 returned Pf growth 48h -16.8%, HCV inhibitor -17.4%, HCMV antiviral 30.9, Pf growth 96h inconclusive, Shiga inhibitor 71.2 and CHX counter 15.1.
Screening O=C(O)/C=C\C(=O)Nc1cccc(NC(=O)c2ccccc2)c1 returned Pf growth 48h 16.9%, HCV inhibitor 3.8%, HCMV antiviral -28.6, Pf growth 96h 13.3%, Shiga inhibitor 51.9 and CHX counter 22.1*.
Screening O=C(NC1CCCCC1)C1Cc2ccccc2CN1S(=O)(=O)c1ccc(F)cc1 (centres undefined) returned Pf growth 48h inconclusive, HCV inhibitor -11.1%, HCMV antiviral 1.4, Pf growth 96h 13.1µM*, Shiga inhibitor 3.7 and CHX counter -0.1.
For COc1cc(OC)c(OC)cc1/C=C1\CC(C)C/C(=C\c2cc(OC)c(OC)cc2OC)C1=O (centres undefined) the results were Pf growth 48h 4.65µM*, HCV inhibitor inconclusive, HCMV antiviral -99.0*, Pf growth 96h inconclusive, Shiga inhibitor 4.0 and CHX counter -0.8.
Screening CCCC(=O)N/C(N)=N/c1nc(C)c2ccccc2n1 returned Pf growth 48h inconclusive, HCV inhibitor inconclusive, HCMV antiviral -9.3, Pf growth 96h 1.85µM*, Shiga inhibitor 18.3 and CHX counter 16.5*.
`CC(=O)c1cc(Cl)ccc1OCC(=O)Nc1cccc(S(=O)(=O)N2CCCC2)c1` gave Pf growth 48h inconclusive, HCV inhibitor -29.7%, HCMV antiviral 0.0 and Pf growth 96h 3.7µM*.
`Cc1ccc(CNC(=O)Cn2ccn(-c3ccc(F)c(F)c3)c(=O)c2=O)cc1` gave HCMV antiviral 12.9.
For COc1cccc(CNC(=O)C2CCC(CNc3nc(=S)[nH]c4ccccc34)CC2)c1 (centres undefined) the results were Pf growth 48h inconclusive, HCV inhibitor 2µM*, HCMV antiviral 14.4, Pf growth 96h 25.3%, Shiga inhibitor -16.6 and CHX counter -10.8.
For COc1ccc(CCNC(=O)C2(C)CCC(=O)N2CCC(C)C)cc1OC (centres undefined) the results were Pf growth 48h 7.5%, HCV inhibitor -2.5%, HCMV antiviral -99.9*, Pf growth 96h -28.5%, Shiga inhibitor -6.1 and CHX counter 2.0.
Screening Cc1ccc(NC(=O)C(C)N2CCc3ccccc3C2)cc1 (centres undefined) returned Pf growth 48h 23.1%, HCV inhibitor -1.3%, HCMV antiviral 8.3, Pf growth 96h 28.2%, Shiga inhibitor 5.1 and CHX counter -2.4.
`Cc1cccc(Nc2ccc(NCc3ccccc3)nn2)c1` gave Pf growth 48h 46.6%, HCV inhibitor 8.6%, HCMV antiviral -21.3, Pf growth 96h inconclusive, Shiga inhibitor 87.0* and CHX counter 31.2*.
Screening COc1ccc([C@@]2(O)c3c(ccc(CC=C(C)C)c3O)NC(=O)[C@@H]2OC)cc1 returned Pf growth 48h inconclusive, HCV inhibitor inconclusive, HCMV antiviral 67.8, Pf growth 96h -24.9%, Shiga inhibitor 15.6 and CHX counter -4.6.
Screening Cc1ccccc1N1CC(O)(c2ccccc2)[N+]2=C1SCC2 (centres undefined) returned Pf growth 48h 3.1%, HCV inhibitor 18.8%, HCMV antiviral inconclusive, Pf growth 96h -0.3%, Shiga inhibitor -2.9 and CHX counter -3.5.
For Cc1cc(C)c(C2=CC(=O)C[C@H](c3ccc4c(c3)OCO4)C2)c(C)c1 the results were Pf growth 48h 8.7%, HCV inhibitor -13.1%, HCMV antiviral -61.0* and Pf growth 96h inconclusive.
`O=C(CCOc1ccc(F)cc1)Nc1nccs1` gave Pf growth 48h 41.9%, HCV inhibitor 6.9%, HCMV antiviral -8.5, Pf growth 96h -2.9%, Shiga inhibitor 1.1 and CHX counter 17.6.
Cc1cnc(NC(=O)c2ccc3c(c2)C(=O)N(Cc2ccco2)C3=O)s1 was read as Pf growth 48h 0.2%, HCV inhibitor 21.1%, HCMV antiviral -19.0, Pf growth 96h inconclusive, Shiga inhibitor 3.1 and CHX counter 12.7*.
Screening Cc1ccc(CNS(=O)(=O)c2cnc(N)nc2)cc1 returned HCMV antiviral 34.7.
For Cc1sc2ncnc(N3CCC(C(=O)NCC(=O)Nc4ccc(F)c(F)c4)CC3)c2c1C the results were Pf growth 48h inconclusive, HCV inhibitor 8.91µM*, HCMV antiviral -35.1, Pf growth 96h inconclusive, Shiga inhibitor -14.3 and CHX counter 0.2.
`O=C(COC(=O)c1ccc2c(c1Cl)C(=O)c1ccccc1C2=O)NC1CC1` gave Pf growth 48h -12.6%, HCV inhibitor -16.4%, HCMV antiviral inconclusive, Pf growth 96h inconclusive, Shiga inhibitor 39.3* and CHX counter 31.3*.
CCCCN(C)C(=O)C1CCCN(c2ncnc3onc(C)c23)C1 (centres undefined) was read as HCMV antiviral -36.2.
Screening COc1ccc(C2SCC(=O)Nc3c2c(C)nn3-c2ccccc2)cc1 (centres undefined) returned HCV inhibitor -25.6%, HCMV antiviral 19.7, Pf growth 96h -7.0%, Shiga inhibitor -5.0 and CHX counter -3.0.
